CHT block = inhibitors of human choline transporter CHT; 310,000 compounds, 0.86% hits; CHT-expressing cells, membrane potential dye, choline response; stronger effect = lower value; AID 488975, 2010; High affinity choline transporter 1 (Homo sapiens), Q9GZV3; B-score at 10 µM;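 active = B-score over 3 SD under the library average, and starting fluorescence ratio not unusually high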;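 also: choline stimulus applied at its EC90 after an EC20 pre-addition; B-score computed on integrated fluorescence ratio after choline addition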
CHT PAM = CHT positive allosteric modulators, primary screen, cell-based, membrane potential dye, choline EC20; CHT-expressing cells; stronger effect = higher value; LV-AA mutant CHT in HEK293 cells; 310,000 compounds, 0.49% hits; B-score at 10 µM; High affinity choline transporter 1 (Homo sapiens), Q9GZV3;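 active = initial fluorescence not abnormally high and integrated response B-score, plate-corrected, over 3 SD above library mean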
Kir21 block = inhibitors of mouse Kir2.1 inward-rectifier potassium channel; HEK293-Kir2.1, FluxOR thallium flux fluorescence; stronger effect = lower value; AID 1672, 2009; B-score at 10 µM; 310,000 compounds, 0.85% hits; Inward rectifier potassium channel 2 (Mus musculus), P35561;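 active = fluorescence ratio B-score at or below minus 3 SD of library scores, with starting-brightness B-score within 2 SD, cut at about -4.2 in these data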;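 also: channel flux triggered by added potassium and thallium sulfate stimulus; B-score of peak minus minimum fluorescence over baseline after thallium stimulus; more negative B-score means stronger Kir2.1 block with less thallium influx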
Target sequence (P35561 whole entry, looked up): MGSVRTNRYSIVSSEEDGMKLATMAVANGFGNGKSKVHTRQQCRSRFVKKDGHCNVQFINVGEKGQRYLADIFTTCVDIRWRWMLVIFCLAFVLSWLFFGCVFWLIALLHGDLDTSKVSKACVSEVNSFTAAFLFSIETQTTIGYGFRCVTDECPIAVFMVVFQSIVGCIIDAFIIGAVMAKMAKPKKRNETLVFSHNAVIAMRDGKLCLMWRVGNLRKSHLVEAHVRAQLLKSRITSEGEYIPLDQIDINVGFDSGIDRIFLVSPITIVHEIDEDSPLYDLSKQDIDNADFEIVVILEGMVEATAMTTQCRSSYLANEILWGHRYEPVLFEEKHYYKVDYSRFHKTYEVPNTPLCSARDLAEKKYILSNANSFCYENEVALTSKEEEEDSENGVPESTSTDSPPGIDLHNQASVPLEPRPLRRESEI
TAG inh = inhibitors of triacylglycerol accumulation, primary screen, cell-based, uHTS, fluorescence, H9c2. H9c2 cells, Nile Red lipid (TAG) fluorescence; cells loaded with 200 µM oleic acid. inhibition, % at 12.5 µM. 230,000 compounds, 0.66% hits;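 active = pattern-corrected inhibition of lipid staining of at least 50% with the nuclear-stain viability signal not falling by more than 50%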
CHT inh conf = CHT inhibitors, confirmation, cell-based, membrane potential dye, duplicate. 2,400 compounds, 70% hits. shares compounds with CHT block. CHT activity remaining % of control (stronger effect = lower value), % at 10 µM. CHT-expressing cells, choline membrane potential dye; LV-to-AA substituted CHT, HEK293 cells;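 active = choline transporter activity left, mean of duplicates at 10 µM, below buffer-only control mean minus 3 SD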;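 also: depolarization triggered by choline at its EC90 following an EC20 pre-addition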
HEK293 CHT ctr = membrane potential effects in parental HEK293, counter-screen for CHT inhibitor project, cell-based, membrane potential dye; shares compounds with CHT block; choline response; active = decrease or increase beyond buffer ±3SD; membrane potential ratio readout (active if shifted either direction beyond buffer ±3SD; no single direction) at 10 µM; 2,400 compounds, 4% hits; AID 493222, 2011;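 also: parental cells lack the transporter so any hit is non-specific; ratio is peak minus trough fluorescence over baseline after EC90 choline challenge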
Hits are given with their value. Most compounds without a hit are left out; they make up all but 2% or so of the library.

What do the screens show for `COc1cccc(NC(=O)CSc2nnc(Cc3ccc(C)cc3)c(=O)n2N)c1`?
CHT block: inactive; CHT PAM: inactive; Kir21 block: inactive; TAG inh: inactive

How did Cc1ccc(C(=O)c2nccn2C)cc1C do in these assays?
CHT block: inactive; CHT PAM: inactive; Kir21 block: inactive

What do the screens show for `COc1ccc(C(=O)c2c(C)c3ccccc3n2CC(O)CNC(C)C)cc1` (configuration not stated)?
CHT block: inactive; CHT PAM: inactive; Kir21 block: inactive; TAG inh: inactive

Results for NC(=O)C1Cc2ccccc2CN1C(=O)c1nn(Cc2ccccc2)c(=O)c2ccccc12 (configuration not stated) ?
TAG inh: inactive

Results for COc1cc(OC)cc(C(=O)NC(=S)NNC(=O)[C@H]2C[C@@H]2c2ccccc2)c1 ?
CHT block: -6.8; CHT PAM: inactive; Kir21 block: inactive; TAG inh: inactive; CHT inh conf: 53%; HEK293 CHT ctr: inactive

How did CCOC(=O)c1c(NC(=O)c2ccc(N3C(=O)C4C5C=CC(C5)C4C3=O)cc2)sc2c1CCCC2 (configuration not stated) do in these assays?
CHT block: inactive; CHT PAM: inactive; Kir21 block: inactive; TAG inh: inactive

Results for O=C(COc1ccccc1/C=C1\SC(=O)NC1=O)Nc1ccc(F)cc1 ?
CHT block: -6.9; CHT PAM: inactive; Kir21 block: inactive; CHT inh conf: inactive; HEK293 CHT ctr: inactive

What do the screens show for `CC(C)(C)N(NC(=O)Nc1ccc(Cl)cc1)C(=O)c1ccccc1`?
CHT block: inactive; CHT PAM: inactive; Kir21 block: inactive

How did Cn1c(N)c(C(=O)CSc2nnc(C3CC3)n2Cc2ccccc2)c(=O)n(C)c1=O do in these assays?
TAG inh: inactive

Results for COc1ccc(C(=O)NCc2ccon2)cc1OC1CCN(C(C)C)CC1 ?
CHT block: -7.3; CHT PAM: inactive; Kir21 block: inactive; CHT inh conf: 34%; HEK293 CHT ctr: inactive

What do the screens show for `CC(C)(C)c1ccc(C(=O)N2CCCC2c2cccs2)cc1` (configuration not stated)?
CHT block: inactive; CHT PAM: inactive; Kir21 block: inactive

How did CC(C)(C)NC(=O)NC(=O)CN1CCN(c2cccc(Cl)c2)CC1 do in these assays?
CHT block: -6.9; CHT PAM: inactive; Kir21 block: inactive; TAG inh: inactive; CHT inh conf: 47%; HEK293 CHT ctr: inactive

What do the screens show for `CCc1nc(N=C(N)N)nc2ccccc12`?
CHT block: inactive; CHT PAM: inactive; Kir21 block: inactive

Results for FC(F)Oc1ccc(-c2c[n+]3c(n2-c2ccccc2)CCCCC3)cc1 ?
CHT block: inactive; CHT PAM: inactive; Kir21 block: inactive; TAG inh: inactive

What do the screens show for `O=[N+]([O-])c1cccc(S(=O)(=O)NCc2ccncc2)c1`?
CHT block: inactive; CHT PAM: inactive; Kir21 block: inactive

Results for CSc1ccc(C(=O)C2CCCN(C(=O)c3nn(C)c(=O)c4ccccc34)C2)cc1 (configuration not stated) ?
CHT block: inactive; CHT PAM: inactive; Kir21 block: inactive; TAG inh: inactive

How did CCN(C(=O)COC(=O)c1nccnc1N)c1cccc2ccccc12 do in these assays?
TAG inh: inactive

What do the screens show for `CCC1=C(c2cc(OC)c(OC)c(OC)c2)C2(CCCC2)C(=O)O1`?
CHT block: inactive; CHT PAM: inactive; Kir21 block: inactive

Results for O=C(Nc1ccc2ccccc2c1)c1ccc(Cl)cc1Cl ?
CHT block: inactive; CHT PAM: inactive; Kir21 block: inactive

What do the screens show for `c1cc2c3c(cccc3c1)C(N1CCCCC1)=N2`?
CHT block: -6; CHT PAM: inactive; Kir21 block: inactive; TAG inh: inactive; CHT inh conf: 65%; HEK293 CHT ctr: 4.6

How did O=C(CSc1nc2ccccc2c(=O)n1C1CC1)NCc1ccccc1 do in these assays?
CHT block: -5.1; CHT PAM: inactive; Kir21 block: inactive; TAG inh: inactive; CHT inh conf: 67%; HEK293 CHT ctr: inactive

Results for COc1ccc(-n2c(=S)[nH]c3cc(C(=O)NCCCN4CCOCC4)ccc3c2=O)cc1 ?
CHT block: -5.2; CHT PAM: inactive; Kir21 block: inactive; CHT inh conf: 47%; HEK293 CHT ctr: inactive

How did CCCCOc1ccc(C(=O)NCC(=O)OC2CCOC2=O)cc1 (configuration not stated) do in these assays?
CHT block: -5; CHT PAM: inactive; Kir21 block: inactive; TAG inh: inactive; CHT inh conf: inactive; HEK293 CHT ctr: inactive

Results for CCC(=NC(C)c1ccccc1)c1c(O)n(C)c(=O)n(C)c1=O (configuration not stated) ?
CHT block: -7.5; CHT PAM: inactive; Kir21 block: inactive; CHT inh conf: 51%; HEK293 CHT ctr: inactive

How did OC(CNC1Cc2ccccc2C1)c1ccccc1 (configuration not stated) do in these assays?
CHT block: -5.2; CHT PAM: inactive; Kir21 block: inactive; CHT inh conf: 52%; HEK293 CHT ctr: inactive

How did Cc1ccn2c(NC(=O)c3ccco3)c(-c3ccccc3)nc2c1 do in these assays?
CHT block: inactive; CHT PAM: inactive; Kir21 block: inactive

How did CSc1ccc(C(=O)C2CCCN(C(=O)c3nonc3C)C2)cc1 (configuration not stated) do in these assays?
CHT block: -5.67; CHT PAM: inactive; Kir21 block: inactive; TAG inh: inactive; CHT inh conf: 59.6%; HEK293 CHT ctr: inactive

What do the screens show for `Cn1c(=NCC(O)COc2ccccc2)sc2ccccc21` (configuration not stated)?
CHT block: -19; CHT PAM: inactive; Kir21 block: inactive; TAG inh: inactive; CHT inh conf: 8.9%; HEK293 CHT ctr: inactive

How did O=C(Nc1ccccc1)c1cccc(S(=O)(=O)NC2CCCC2)c1 do in these assays?
CHT block: -5.2; CHT PAM: inactive; Kir21 block: inactive; TAG inh: inactive; CHT inh conf: 36%; HEK293 CHT ctr: inactive

What do the screens show for `COc1ccc(C(=O)N(C)CCCC2CCCC2)cc1OC1CCN(C(C)C)CC1`?
CHT block: -7; CHT PAM: inactive; Kir21 block: inactive; TAG inh: inactive; CHT inh conf: 23%; HEK293 CHT ctr: inactive

What do the screens show for `Cc1cc(C)nc(SCc2cccc(C(=O)O)c2)n1`?
CHT block: inactive; CHT PAM: inactive; Kir21 block: inactive

How did CCN(CC)C(=O)Cn1cc(C(=O)C(=O)N2CCN(Cc3ccccc3)CC2)c2ccccc21 do in these assays?
CHT block: inactive; CHT PAM: inactive; Kir21 block: inactive

How did Cc1ccc(-c2nnc(OCC3CCCO3)c3ccccc23)cc1 (configuration not stated) do in these assays?
CHT block: -5.49; CHT PAM: inactive; Kir21 block: inactive; TAG inh: inactive; CHT inh conf: 45.4%; HEK293 CHT ctr: inactive
